The target of test [1] is Nuclear receptor coactivator 3 (Homo sapiens) (UniProt Q9Y6Q9). In words: SRC3 coactivator transcriptional activity inhibitors, confirmation, cell-based, luminescence, quadruplicate (AID 588792).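 Also: 0% = DMSO treated cells and 100% = gossypol at 36 µM.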 The settings on record: HEK293 GAL4-SRC3 luciferase reporter, at 3.6 µM, stronger effect = higher value.
The subject of test [2] is transactivating tegument protein VP16 (Human herpesvirus 1), Gal4-VP16 luciferase reporter. Nature of the test: VP16 transactivation inhibitors, counter-screen for SRC3 inhibitor project, cell-based, luminescence, high throughput (AID 588794; in the data active = inhibition above about 30%). Particulars: mammalian cells, VP16-driven luciferase reporter luminescence; at 3.6 µM; stronger effect = higher value.
The nature of test [3]: StAR promoter reporter inhibitors, counter-screen for LRH-1 inverse agonist project, cell-based, luminescence, high throughput (AID 651611; in the data active = inhibition above about 28%). The settings on record: StAR promoter luciferase reporter counterscreen, at 3.6 µM, stronger effect = higher value.
Test [4] concerns the target Nuclear receptor subfamily 5 group A member 2 (Homo sapiens) (UniProt O00482). In words: LRH-1 (NR5A2) inverse agonists, retest, confirmation, cell-based, luminescence (AID 651613; in the data active = inhibition above about 42%;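 also: HEK293T cells co-transfected with LRH-1 and StAR promoter luciferase reporter; 0% = vehicle wells and 100% = parental cells lacking receptor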). Particulars: cell-based LRH-1 luciferase reporter, inverse agonism; at 3.6 µM; stronger effect = higher value.
In test [5] the target is Steroidogenic factor 1 (Homo sapiens) (UniProt Q13285). Nature of the test: SF1 (NR5A1) inverse agonists, counter-screen for LRH-1 inverse agonist project, cell-based, luminescence, high throughput (AID 651614; in the data active = inhibition above about 44%;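 also: cells cotransfected with StAR promoter reporter and SF1 expression vector; 0% = vehicle on cells with receptor and 100% = vehicle on cells lacking receptor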). The settings on record: cell-based SF1 luciferase reporter, at 3.6 µM, stronger effect = higher value.
Test [6] is described as follows: VP16 transactivation reporter inhibitors, counter-screen for LRH-1 inverse agonist project, cell-based, luminescence, high throughput (AID 651615; in the data active = inhibition above about 33%). Particulars: Gal4-VP16 luciferase reporter cells, at 3.6 µM, stronger effect = higher value. On the technique in general: A counterscreen serves to expose hits that act by an unwanted route or on another target.
Test [7] addresses Photoreceptor-specific nuclear receptor (Homo sapiens) (UniProt Q9Y5X4). Nature of the test: NR2E3 agonist confirmation in cells, cell-based, luminescence, CHO-S two-hybrid (AID 624378;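 active = average inhibition above a cutoff equal to the mean inhibition of all tested compounds plus one SD, cut at about 70% in these data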;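 also: 0% = DMSO in NR2E3 cells and 100% = DMSO in cells lacking NR2E3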). The settings on record: CHO-S mammalian two-hybrid NR2E3-NCOR, luciferase luminescence; at 3.98 µM; stronger effect = higher value.
A short description of test [8]: GAL4-VP16 reporter modulators, confirmation, counter-screen for NR2E3 agonist project, cell-based, luminescence, CHO-S, high throughput (AID 624379;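 active = mean inhibition above a cutoff equal to the average over all tested compounds plus one standard deviation, cut at about 70% in these data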;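 also: 0% = DMSO with VP16-transfected cells and 100% = DMSO with cells lacking VP16; higher means less reporter light so more repression of VP16 activity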). Particulars: CHO-S GAL4-VP16 luciferase reporter, at 3.98 µM, stronger effect = higher value.
Test [9] has as its system transactivating tegument protein VP16 (Human herpesvirus 1). In words: VP16 transactivation reporter inhibitors, counter-screen for SRC2 inhibitor project, cell-based, luminescence, single concentration (AID 652007; in the data active = inhibition above about 36%). The settings on record: cell-based VP16 transactivation luciferase reporter, at 8.9 µM, stronger effect = higher value.
The target of test [10] is Nuclear receptor coactivator 2 (Homo sapiens) (UniProt Q15596). In words: SRC2 coactivator transcriptional activity inhibitors, confirmation, cell-based, luminescence, HEK293, triplicate (AID 652008;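 active = mean inhibition above 46.5%, the solvent-only control mean plus 3 SD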;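 also: 0% = DMSO-treated cells and 100% = Gossypol at 36 µM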). The settings on record: HEK293 GAL4-SRC2 luciferase reporter, at 8.9 µM, stronger effect = higher value.
Test [11] can be described thus: Gal4-VP16 luciferase reporter inhibitors, counter-screen for COUP-TFII antagonist project, cell-based, luminescence, HEK293 (AID 687007; in the data active = inhibition above about 13%). Particulars: at 8.5 µM, stronger effect = higher value.
Test [12] addresses COUP transcription factor 2 (Homo sapiens) (UniProt P24468). In words: NR2F2 transcriptional activity inhibitors, confirmation, cell-based, luciferase reporter, HEK293, triplicate (AID 687008;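 active = mean inhibition over three repeats above a set limit taken from the earlier primary screen, cut at about 38% in these data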;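 also: 100% = cells given the luciferase reporter alone without the COUP-TF2 vector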). The settings on record: HEK293 NGFI-A luciferase reporter, luminescence; at 8.5 µM; stronger effect = higher value. For orientation: In a reporter assay the amount or activity of a reporter protein is the signal.

In test [13] the target is Nuclear receptor coactivator 1 (Homo sapiens) (UniProt Q15788). In words: SRC1 coactivator transcriptional activity inhibitors, confirmation, cell-based, luminescence, quadruplicate (AID 588820;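 active = mean inhibition above 46.68%, the untreated control wells mean plus 3 SD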;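 also: 0% = DMSO wells and 100% = gossypol 36 µM treated wells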). Particulars: HEK293 GAL4-SRC1 luciferase reporter, at 3.6 µM, stronger effect = higher value.
Test [14] in a line: VP16 transactivation inhibitors, counter-screen for SRC1 inhibitor project, cell-based, luminescence, high throughput (AID 588824; in the data active = inhibition above about 25%). The settings on record: cell-based VP16 transactivation luciferase luminescence; at 3.6 µM; stronger effect = higher value.

The structures appear in SMILES notation. Unmarked numbers belong to inactive results. The list shows a part of the results. Activity calls are given as the source filed them.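 The calls were made as follows, unless noted: active = mean inhibition over 43.08%, the solvent-only control mean plus 3 SD; inactive = the rest.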

A word on the inhibition: it is the drop in the measured response relative to a control, in per cent.

Steroidogenic factor 1 (Homo sapiens), sequence (Q13285 whole entry, looked up, the tested form may be a part): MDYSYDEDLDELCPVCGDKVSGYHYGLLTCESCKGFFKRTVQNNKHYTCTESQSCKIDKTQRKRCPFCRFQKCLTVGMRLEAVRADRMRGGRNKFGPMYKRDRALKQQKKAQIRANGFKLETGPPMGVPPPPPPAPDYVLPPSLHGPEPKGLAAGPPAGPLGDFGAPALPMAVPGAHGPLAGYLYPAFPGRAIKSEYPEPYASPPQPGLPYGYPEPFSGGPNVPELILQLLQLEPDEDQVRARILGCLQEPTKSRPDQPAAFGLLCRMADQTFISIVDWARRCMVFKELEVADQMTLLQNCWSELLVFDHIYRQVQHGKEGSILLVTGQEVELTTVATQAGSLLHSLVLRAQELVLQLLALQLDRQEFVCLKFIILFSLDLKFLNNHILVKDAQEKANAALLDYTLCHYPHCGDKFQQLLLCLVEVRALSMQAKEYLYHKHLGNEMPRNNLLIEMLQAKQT
COUP transcription factor 2 (Homo sapiens), sequence (P24468 whole entry, looked up): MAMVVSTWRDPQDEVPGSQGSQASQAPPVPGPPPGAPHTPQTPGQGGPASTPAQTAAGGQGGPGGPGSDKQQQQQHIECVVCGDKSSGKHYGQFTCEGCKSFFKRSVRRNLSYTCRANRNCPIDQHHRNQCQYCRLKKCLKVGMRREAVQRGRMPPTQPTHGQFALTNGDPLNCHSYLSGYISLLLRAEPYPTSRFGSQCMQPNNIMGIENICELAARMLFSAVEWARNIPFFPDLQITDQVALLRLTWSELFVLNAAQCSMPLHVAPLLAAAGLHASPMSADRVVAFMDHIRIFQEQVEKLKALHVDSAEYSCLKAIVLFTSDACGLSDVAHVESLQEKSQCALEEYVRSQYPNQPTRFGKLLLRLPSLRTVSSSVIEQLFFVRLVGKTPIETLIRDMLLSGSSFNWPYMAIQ
Nuclear receptor subfamily 5 group A member 2 (Homo sapiens), sequence (O00482 whole entry, looked up): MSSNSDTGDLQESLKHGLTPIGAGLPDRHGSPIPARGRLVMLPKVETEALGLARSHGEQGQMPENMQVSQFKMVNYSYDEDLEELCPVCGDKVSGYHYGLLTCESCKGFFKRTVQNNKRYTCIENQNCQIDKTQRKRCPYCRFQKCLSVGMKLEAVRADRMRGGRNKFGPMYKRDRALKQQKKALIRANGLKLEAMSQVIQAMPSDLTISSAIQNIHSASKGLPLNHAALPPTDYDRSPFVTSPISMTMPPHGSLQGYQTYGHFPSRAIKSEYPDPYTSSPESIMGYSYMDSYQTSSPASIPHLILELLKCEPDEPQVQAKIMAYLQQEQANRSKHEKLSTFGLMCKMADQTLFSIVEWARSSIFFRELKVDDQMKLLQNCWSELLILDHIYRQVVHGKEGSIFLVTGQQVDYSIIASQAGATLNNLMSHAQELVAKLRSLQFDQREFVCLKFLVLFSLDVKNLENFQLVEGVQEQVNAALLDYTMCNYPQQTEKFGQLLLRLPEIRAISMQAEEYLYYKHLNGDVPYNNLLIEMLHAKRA
Nuclear receptor coactivator 3 (Homo sapiens), sequence (Q9Y6Q9 whole entry, looked up, the tested form may be a part): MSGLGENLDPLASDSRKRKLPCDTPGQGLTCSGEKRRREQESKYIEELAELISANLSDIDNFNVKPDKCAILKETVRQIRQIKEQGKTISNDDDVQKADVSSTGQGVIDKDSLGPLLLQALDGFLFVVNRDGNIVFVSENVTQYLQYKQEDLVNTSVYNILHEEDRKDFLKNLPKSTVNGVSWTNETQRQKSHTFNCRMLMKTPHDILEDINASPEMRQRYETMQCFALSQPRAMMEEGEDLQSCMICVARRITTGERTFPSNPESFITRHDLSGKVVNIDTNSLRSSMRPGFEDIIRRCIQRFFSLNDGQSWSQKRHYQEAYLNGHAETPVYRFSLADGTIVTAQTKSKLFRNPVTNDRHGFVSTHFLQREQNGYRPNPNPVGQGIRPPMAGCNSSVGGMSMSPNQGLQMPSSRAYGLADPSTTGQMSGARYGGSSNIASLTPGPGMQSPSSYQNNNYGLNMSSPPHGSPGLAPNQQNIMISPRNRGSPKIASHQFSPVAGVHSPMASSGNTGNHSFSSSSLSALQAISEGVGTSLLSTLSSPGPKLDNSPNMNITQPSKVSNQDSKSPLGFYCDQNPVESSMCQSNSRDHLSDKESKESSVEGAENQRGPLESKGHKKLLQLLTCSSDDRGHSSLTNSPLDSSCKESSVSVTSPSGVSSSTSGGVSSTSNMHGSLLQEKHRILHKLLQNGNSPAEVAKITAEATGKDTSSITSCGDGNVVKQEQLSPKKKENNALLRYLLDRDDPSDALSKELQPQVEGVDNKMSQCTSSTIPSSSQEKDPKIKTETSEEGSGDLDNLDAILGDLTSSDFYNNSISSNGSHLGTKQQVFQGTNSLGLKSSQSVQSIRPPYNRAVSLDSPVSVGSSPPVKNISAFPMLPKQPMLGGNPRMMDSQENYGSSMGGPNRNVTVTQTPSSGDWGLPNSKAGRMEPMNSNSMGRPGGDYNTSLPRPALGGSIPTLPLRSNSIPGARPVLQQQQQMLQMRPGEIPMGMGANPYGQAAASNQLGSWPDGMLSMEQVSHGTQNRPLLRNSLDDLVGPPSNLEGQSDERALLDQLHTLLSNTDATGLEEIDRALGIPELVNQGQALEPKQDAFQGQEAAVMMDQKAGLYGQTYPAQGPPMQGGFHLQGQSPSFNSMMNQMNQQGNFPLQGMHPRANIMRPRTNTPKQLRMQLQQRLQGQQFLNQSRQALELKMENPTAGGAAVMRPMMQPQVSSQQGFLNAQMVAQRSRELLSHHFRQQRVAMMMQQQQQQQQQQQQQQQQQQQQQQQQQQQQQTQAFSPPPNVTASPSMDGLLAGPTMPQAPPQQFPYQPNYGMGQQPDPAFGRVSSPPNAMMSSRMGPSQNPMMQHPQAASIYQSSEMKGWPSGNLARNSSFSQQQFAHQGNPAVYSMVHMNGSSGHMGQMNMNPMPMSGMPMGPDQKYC
Nuclear receptor coactivator 2 (Homo sapiens), sequence (Q15596 whole entry, looked up, the tested form may be a part): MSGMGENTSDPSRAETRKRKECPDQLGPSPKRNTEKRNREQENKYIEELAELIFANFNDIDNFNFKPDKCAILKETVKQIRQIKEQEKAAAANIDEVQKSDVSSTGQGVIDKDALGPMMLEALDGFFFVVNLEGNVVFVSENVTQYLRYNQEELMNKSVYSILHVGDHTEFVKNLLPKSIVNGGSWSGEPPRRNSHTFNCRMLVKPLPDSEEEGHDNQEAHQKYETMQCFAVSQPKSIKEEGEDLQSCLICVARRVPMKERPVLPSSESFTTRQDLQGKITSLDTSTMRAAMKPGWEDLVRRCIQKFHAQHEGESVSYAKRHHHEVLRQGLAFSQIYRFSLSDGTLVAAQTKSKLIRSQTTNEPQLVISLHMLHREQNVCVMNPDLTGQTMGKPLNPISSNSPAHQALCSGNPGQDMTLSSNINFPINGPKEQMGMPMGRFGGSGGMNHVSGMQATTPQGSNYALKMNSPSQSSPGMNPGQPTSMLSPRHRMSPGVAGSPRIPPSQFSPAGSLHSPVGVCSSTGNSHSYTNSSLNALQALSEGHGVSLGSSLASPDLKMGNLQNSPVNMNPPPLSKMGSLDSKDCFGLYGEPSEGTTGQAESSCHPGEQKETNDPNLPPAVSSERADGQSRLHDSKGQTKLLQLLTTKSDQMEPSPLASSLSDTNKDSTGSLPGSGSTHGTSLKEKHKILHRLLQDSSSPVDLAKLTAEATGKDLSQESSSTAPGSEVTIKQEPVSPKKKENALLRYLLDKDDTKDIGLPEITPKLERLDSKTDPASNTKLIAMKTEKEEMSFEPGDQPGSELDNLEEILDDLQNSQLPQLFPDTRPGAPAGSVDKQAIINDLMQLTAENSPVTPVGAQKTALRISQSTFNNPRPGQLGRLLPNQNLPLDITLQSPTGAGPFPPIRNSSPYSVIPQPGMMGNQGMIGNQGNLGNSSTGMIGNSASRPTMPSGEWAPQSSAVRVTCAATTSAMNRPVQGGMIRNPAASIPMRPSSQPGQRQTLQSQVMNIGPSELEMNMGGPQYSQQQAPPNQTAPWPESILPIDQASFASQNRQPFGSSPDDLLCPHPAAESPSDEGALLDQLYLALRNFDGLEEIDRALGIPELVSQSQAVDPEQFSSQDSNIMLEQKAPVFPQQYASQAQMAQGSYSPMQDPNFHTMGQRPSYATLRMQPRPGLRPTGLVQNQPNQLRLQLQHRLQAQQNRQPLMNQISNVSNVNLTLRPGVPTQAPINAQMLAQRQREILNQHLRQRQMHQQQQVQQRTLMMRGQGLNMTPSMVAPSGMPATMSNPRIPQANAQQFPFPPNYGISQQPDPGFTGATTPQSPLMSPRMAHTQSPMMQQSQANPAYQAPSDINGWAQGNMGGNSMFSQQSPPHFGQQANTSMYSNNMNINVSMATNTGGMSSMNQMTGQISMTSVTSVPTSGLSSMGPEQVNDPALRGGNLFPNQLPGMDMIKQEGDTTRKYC
Photoreceptor-specific nuclear receptor (Homo sapiens), sequence (Q9Y5X4 whole entry, looked up, the tested form may be a part): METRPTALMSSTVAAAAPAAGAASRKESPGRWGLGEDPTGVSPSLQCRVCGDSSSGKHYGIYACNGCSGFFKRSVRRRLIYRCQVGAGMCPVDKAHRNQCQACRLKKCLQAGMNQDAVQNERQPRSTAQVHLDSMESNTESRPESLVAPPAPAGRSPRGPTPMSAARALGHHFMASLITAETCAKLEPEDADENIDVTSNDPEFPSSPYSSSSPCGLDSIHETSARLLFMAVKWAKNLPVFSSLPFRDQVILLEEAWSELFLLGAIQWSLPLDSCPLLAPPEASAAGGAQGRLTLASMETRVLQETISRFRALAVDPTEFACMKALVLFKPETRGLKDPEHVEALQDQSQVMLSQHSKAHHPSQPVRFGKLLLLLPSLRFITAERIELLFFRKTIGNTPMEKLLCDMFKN

Consider `CCN(CC)c1ccc(/C=N/NC(=O)c2cccc(S(=O)(=O)N3CCOCC3)c2)c(O)c1`, for which the inhibition in test [1] was 60% (active); in test [2], 61.7% (active); in test [3], 79.2% (active); in [4], 96.4% (active); in test [5], 82.6% (active); in test [6], 64.8% (active).

`Cn1c(CCN2CCN(c3ccccn3)CC2)nc2cc(NC(=O)COc3ccc(Cl)cc3)ccc21`: the inhibition in test [1] was 18%; in test [2] it was 33.9% (active); in [3], 29.2% (active); in test [4] it was 49.8% (active); in [5] it was 51.4% (active); in [6], 51.6% (active).

Turning to `COc1ccc(NC(=O)c2cc(-c3cc(Cl)ccc3C)n[nH]2)cc1OC`, the inhibition in test [1] was 20.2%; in [2] it was 50.6% (active); in test [3], 30.7% (active); in test [4], 57% (active); in [5], 61.1% (active); in test [6], 64.4% (active).

As to `CCC1C/C(=C\c2cccnc2)C(=O)/C(=C/c2cccnc2)C1` (stereo not drawn), the inhibition in [1] was 15.6%; in test [2] it was 78.6% (active); in test [3], 60.2% (active); in [4], 103% (active); in test [5] it was 97.7% (active); in test [6], 90.7% (active).

Take `COc1cc2c(c(OC)c1OC)-c1ccc(SC)c(=O)cc1C(NC=O)CC2` (stereo not drawn): the inhibition in test [1] was 44.5% (active); in [2], 15.7%; in test [3] it was 67% (active); in test [4], 65.8% (active); in test [5], 69.7% (active); in test [6] it was 54.5% (active).

For the compound `COC(=O)c1ccc(COC(=O)c2[nH]c(C)c(C(C)=O)c2C)o1`, the inhibition in [1] is 19.6%; in [2] it was 15.9%; in [3] it was 12.8%; in test [4], 54.4% (active); in [5] it was 38.7%; in [6] it was 41% (active).

`CN(c1ccccc1)S(=O)(=O)c1cccc(C(=O)OCC(=O)Nc2ccc(C(N)=O)cc2)c1`: the inhibition in [1] was 6.76%; in test [2] it was -5.87%; in test [3], 16.5%; in [4], 1.26%; in test [5], 10%; in [6], -16.3%.

Regarding `CCCCC(=O)NC(c1ccc(OC)cc1)c1ccc2cccnc2c1O` (stereo not drawn), the inhibition is 28.5% in test [1]; 14.8% in [2]; 8.78% in test [3]; 17.3% in test [4]; 18.6% in [5]; 27% in test [6].

With `O=[N+]([O-])c1ccc(O)c(/C=N/Nc2nc3ccccc3[nH]2)c1`, the inhibition was 64% (active) in [1]; 62.7% (active) in test [2]; 80.6% (active) in test [3]; 97.5% (active) in test [4]; 84.3% (active) in test [5]; 83% (active) in [6].

As to `O=C(OC12CC3CC(CC(C3)C1)C2)c1ccc(NCc2cc(O)ccc2O)cc1`, the inhibition in test [1] was 89.3% (active); in test [2], 59.6% (active); in test [7] it was 78.1% (active); in test [8], 18.6%; in test [3], 66.5% (active); in [4], 82.9% (active). For the same compound, the inhibition in test [5] is 80.2% (active); in test [6], 86% (active); in test [9], 95.5% (active); in test [10], 96.4% (active); in test [11], 79.4% (active); in test [12], 103% (active).

Regarding `C[n+]1c2n(c3ccccc31)N=C(c1cc(C(C)(C)C)c(O)c(C(C)(C)C)c1)CS2`, the inhibition is 81.1% (active) in test [1]; 84.6% (active) in test [2]; 81.7% (active) in test [3]; 106% (active) in [4]; 95% (active) in test [5]; 90% (active) in test [6].

As to `CC(=O)Nc1ccc(-c2csc(NC(=O)Nc3ccccc3)n2)cc1`, the inhibition is 4.6% in test [1]; -0.97% in test [2]; -38.2% in test [13]; -3.98% in [14]; -18.8% in test [11]; 35.7% in [12].

For `C=CS(=O)(=O)N(Cc1ccccc1Br)[C@H](CO)Cc1ccccc1`, the inhibition in test [1] is 24.3%; in test [2] it was 0.02%; in [3], 20.1%; in test [4], 32.2%; in test [5] it was 48.7% (active); in test [6], 23.2%.

For `CN(CCOc1ccc(Cl)cc1)C(=O)c1cccc(S(=O)(=O)N2CCN(c3ccc(F)cc3)CC2)c1`, the inhibition in [1] was 24.4%; in [2] it was 41.2% (active); in [3], 24.3%; in test [4] it was 60.9% (active); in [5] it was 63.8% (active); in [6], 53.2% (active).

As for `COc1cc(SC)ccc1C(=O)Nc1nc(C)cs1`, the inhibition in [1] is 15.6%; in [2] it was 15.1%; in test [13] it was -68.3%; in test [14], 14.8%; in test [9], 50.1% (active); in [10] it was 75.4% (active). Also, the inhibition was 46.4% (active) in test [11] and 69.1% (active) in test [12].

For `C[n+]1c2n(c3ccccc31)N=C(c1ccc(-c3ccccc3)cc1)CS2`, the inhibition is 36.6% in [1]; 52.8% (active) in test [2]; 32.7% (active) in test [3]; 87.7% (active) in [4]; 78.2% (active) in test [5]; 72.8% (active) in test [6].

With `CC(=O)c1c(C)[nH]c(C(=O)OCC(=O)Nc2ccc(Cl)cc2[N+](=O)[O-])c1C`, the inhibition was 9.25% in test [1]; 38% (active) in test [2]; 22% in [3]; 59.6% (active) in [4]; 62.2% (active) in test [5]; 54.5% (active) in test [6].

`Cc1cc(C(=O)NC2CCCc3c2cnn3-c2ccc(C)c(C)c2)n(C)n1` (stereo not drawn): the inhibition in test [1] is 21.1%; in test [2], 52.5% (active); in test [3] it was 33.4% (active); in [4], 62% (active); in test [5] it was 57.4% (active); in test [6] it was 67.1% (active).

`CCNc1nc(NC(C)(C)C)nc(SC(C(C)=O)C(C)=O)n1`: the inhibition in test [1] is 23.3%; in [2], 32% (active); in test [3] it was 60.2% (active); in test [4], 72.4% (active); in test [5], 64.2% (active); in test [6] it was 49.4% (active).

Turning to `c1ccc(-c2csc3ncnc(NCC4COc5ccccc5O4)c23)cc1` (stereo not drawn), the inhibition in test [1] is 8.5%; in test [2], 53% (active); in [3], 34.8% (active); in test [4] it was 57.8% (active); in test [5], 62.5% (active); in test [6], 60.4% (active).

The record behind these values is PubChem BioAssay.
